# In the supplement of paper PMC9262897, “Low-cost anti-mycobacterial drug discovery using engineered E. coli” (Nature Communications, 2022):
# Structures can show the parent of a compound that is named as a salt. ± gives the standard deviation of the averaged measurements.
# Key:
# Experiment in all cases: growth (OD600 after 10 h); higher = more growth (less inhibition)
# [1] = system: E. coli TESEC Alr+ wild-type control; settings: compound 0.1 mM; raw OD600 reference: median of DMSO wells 0.241, cell-free background 0.041
# Description: (§1)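 TESEC Mtb Alr E. coli, or the Alr+ wild-type control, in 384-well plates with Prestwick library compounds at 0.1 mM and 1% DMSO, across arabinose induction levels of 1E3 to 1E7 nM. Growth is read as OD600 after 10 h at 37 °C in triplicate biological replicates.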
# E. coli TESEC Mtb Alr [2] = settings: compound 0.1 mM
# Description: as §1
# E. coli TESEC Mtb Asd = settings: compound 0.1 mM
# Description: (§2)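 TESEC E. coli strains in which the native enzyme is deleted and replaced by arabinose-inducible Mtb Asd, DapB, CysH or TrpD, each grown in its selective medium. Strains were screened against the Prestwick library at 0.1 mM and 1% DMSO in 384-well format at low and high arabinose induction. Growth is read as OD600 after 10 h in triplicate.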
# E. coli TESEC Mtb DapB = settings: compound 0.1 mM
# Description: as §2
# [3] = system: E. coli TESEC Alr+ wild-type control; settings: compound 0.1 mM; raw OD600 reference: median of DMSO wells 0.49, cell-free background 0.052
# Description: (§3)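 TESEC Mtb Alr E. coli (ΔaraC ΔtolC ΔentC Δalr ΔdadX, arabinose-inducible Mtb Alr) or the Alr+ wild-type control strain, grown in defined M9-fructose medium without D-alanine in 96-well plates with Prestwick library compounds at 0.1 mM and 1% DMSO. Low Alr induction is 0.1 µM arabinose and high induction is 10 mM arabinose.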
# E. coli TESEC Mtb Alr [4] = settings: compound 0.1 mM; remark: listed apart in the source
# Description: as §3
# [5] = arabinose 1000 nM, raw OD600 reference: median of DMSO wells 0.294, cell-free background 0.041
# [6] = arabinose 10000 nM, raw OD600 reference: median of DMSO wells 0.264, cell-free background 0.041
# [7] = arabinose 100000 nM, raw OD600 reference: median of DMSO wells 0.201, cell-free background 0.041
# [8] = arabinose 1000000 nM, raw OD600 reference: median of DMSO wells 0.193, cell-free background 0.041
# [9] = arabinose 10000000 nM, raw OD600 reference: median of DMSO wells 0.146, cell-free background 0.041
# [10] = arabinose induction (level): High, raw OD600 reference: median of DMSO wells 0.331, cell-free background 0.041
# [11] = arabinose induction (level): Low, raw OD600 reference: median of DMSO wells 0.417, cell-free background 0.041
# [12] = arabinose induction (level): High, raw OD600 reference: median of DMSO wells […], cell-free background 0.041
# [13] = arabinose induction (level): Low, raw OD600 reference: median of DMSO wells 0.227, cell-free background 0.041
# [14] = arabinose 100 nM, raw OD600 reference: median of DMSO wells 0.413, cell-free background 0.052
# [15] = arabinose 10000000 nM, raw OD600 reference: median of DMSO wells […], cell-free background 0.052
SMILES,growth [1],growth (E. coli TESEC Mtb Alr [2]; [5]),growth (E. coli TESEC Mtb Alr [2]; [6]),growth (E. coli TESEC Mtb Alr [2]; [7]),growth (E. coli TESEC Mtb Alr [2]; [8]),growth (E. coli TESEC Mtb Alr [2]; [9]),growth (E. coli TESEC Mtb Asd; [10]),growth (E. coli TESEC Mtb Asd; [11]),growth (E. coli TESEC Mtb DapB; [12]),growth (E. coli TESEC Mtb DapB; [13]),growth [3],growth (E. coli TESEC Mtb Alr [4]; [14]),growth (E. coli TESEC Mtb Alr [4]; [15])
COc1cc2nc(N3CCN(C(=O)C4CCCO4)CC3)nc(N)c2cc1OC (stereo unspecified) [Terazosin hydrochloride],0.208 ± 0.008,0.292 ± 0.0061,0.2762 ± 0.00084,0.139 ± 0.0052,0.138 ± 0.0066,0.144 ± 0.0038,0.215 ± 0.012,0.431 ± 0.0086,0.222 ± 0.02,0.219 ± 0.012,0.443 ± 0.035,0.407 ± 0.01,0.259 ± 0.019
NCCNCCNCCNCCN [Tetraethylenepentamine pentahydrochloride],0.273 ± 0.0096,0.313 ± 0.013,0.263 ± 0.0027,0.217 ± 0.028,0.181 ± 0.011,0.136 ± 0.0077,0.337 ± 0.074,0.441 ± 0.0047,0.196 ± 0.003,0.22 ± 0.015,0.4747 ± 0.0042,0.414 ± 0.0053,0.303 ± 0.01
CCCCOc1cc(C(=O)OCCN(CC)CC)ccc1N [Benoxinate hydrochloride],0.206 ± 0.0046,0.256 ± 0.016,0.25 ± 0.0055,0.177 ± 0.015,0.1482 ± 0.00091,0.143 ± 0.0029,0.27 ± 0.12,0.451 ± 0.059,0.183 ± 0.016,0.21 ± 0.036,0.476 ± 0.024,0.4124 ± 0.0014,0.33 ± 0.011
Cc1nnc(SCC2=C(C(=O)O)N3C(=O)[C@@H](NC(=O)Cn4cnnn4)[C@H]3SC2)s1 [Cefazolin sodium salt],0.286 ± 0.013,0.3162 ± 0.0031,0.24 ± 0.0064,0.229 ± 0.0084,0.183 ± 0.0062,0.145 ± 0.0033,0.313 ± 0.07,0.428 ± 0.0098,0.192 ± 0.0067,0.237 ± 0.019,0.562 ± 0.098,0.328 ± 0.015,0.363 ± 0.0051
O=C1CN2Cc3c(ccc(Cl)c3Cl)N=C2N1 [Anagrelide],0.216 ± 0.0042,0.2815 ± 0.0021,0.281 ± 0.0097,0.191 ± 0.0049,0.209 ± 0.011,0.142 ± 0.005,0.27 ± 0.06,0.423 ± 0.043,0.198 ± 0.011,0.232 ± 0.024,0.536 ± 0.019,0.413 ± 0.011,0.368 ± 0.065
CN1CCN(CCCN2c3ccccc3Sc3ccc(Cl)cc32)CC1 [Prochlorperazine dimaleate],0.04087 ± 0.00015,0.041 ± 0.00045,0.03943 ± 0.00025,0.0418 ± 0.00082,0.0404 ± 0.0023,0.0433 ± 0.00072,0.059 ± 0.0069,0.166 ± 0.025,0.156 ± 0.021,0.139 ± 0.0076,0.04753 ± 0.00025,0.287 ± 0.21,0.0531 ± 0.0013
CCC1(C)CC(=O)NC1=O (stereo unspecified) [Ethosuximide],0.2481 ± 0.002,0.287 ± 0.014,0.267 ± 0.0062,0.219 ± 0.016,0.1876 ± 0.0001,0.141 ± 0.003,0.38 ± 0.03,0.417 ± 0.026,0.1866 ± 0.0016,0.245 ± 0.052,0.436 ± 0.043,0.4152 ± 0.0041,0.368 ± 0.019
C=Cc1c(C)c2cc3nc(cc4[nH]c(cc5nc(cc1[nH]2)C(C)=C5CCC(=O)O)c(CCC(=O)OC)c4C)[C@@]1(C)C3=CC=C(C(=O)OC)C1C(=O)OC.C=Cc1c(C)c2cc3nc(cc4[nH]c(cc5nc(cc1[nH]2)C(C)=C5CCC(=O)OC)c(CCC(=O)O)c4C)[C@@]1(C)C3=CC=C(C(=O)OC)C1C(=O)OC (stereo partly specified) [Verteporfin],0.313 ± 0.011,0.356 ± 0.011,0.289 ± 0.0059,0.443 ± 0.0078,0.179 ± 0.0041,0.218 ± 0.0072,0.329 ± 0.016,0.432 ± 0.0089,0.211 ± 0.024,0.277 ± 0.043,0.5678 ± 0.0038,0.556 ± 0.057,0.439 ± 0.021
CO[C@H]1/C=C/O[C@@]2(C)Oc3c(C)c(O)c4c(O)c(c5c(nc6cc(C)ccn65)c4c3C2=O)NC(=O)/C(C)=C\C=C\[C@H](C)[C@H](O)[C@@H](C)[C@@H](O)[C@@H](C)[C@H](OC(C)=O)[C@@H]1C [Rifaximin],0.044 ± 0.0038,0.0438 ± 0.0029,0.0409 ± 0.0005,0.0411 ± 0.00017,0.0418 ± 0.0021,0.0439 ± 0.0024,0.0569 ± 0.001,0.054 ± 0.0016,0.103 ± 0.089,0.0515 ± 0.0028,0.0531 ± 0.00076,0.05527 ± 0.00047,0.0526 ± 0.00044
Cc1c(Nc2ncccc2C(=O)O)cccc1C(F)(F)F [Flunixin meglumine],0.146 ± 0.0033,0.084 ± 0.007,0.0857 ± 0.0019,0.163 ± 0.005,0.082 ± 0.0026,0.127 ± 0.0028,0.157 ± 0.0086,0.125 ± 0.0096,0.178 ± 0.0075,0.187 ± 0.01,0.373 ± 0.034,0.277 ± 0.026,0.146 ± 0.021
C[C@H]1C[C@H]2[C@@H]3CCC4=CC(=O)C=C[C@]4(C)[C@@]3(F)[C@@H](O)C[C@]2(C)[C@@]1(O)C(=O)CO [Betamethasone],0.184 ± 0.0078,0.231 ± 0.031,0.256 ± 0.002,0.154 ± 0.0079,0.134 ± 0.0038,0.131 ± 0.0027,0.273 ± 0.096,0.36 ± 0.054,0.198 ± 0.033,0.211 ± 0.064,0.552 ± 0.02,0.406 ± 0.0084,0.257 ± 0.0044
Cc1cc(C(=O)NNCc2ccccc2)no1 [Isocarboxazid],0.253 ± 0.0036,0.319 ± 0.014,0.28 ± 0.0081,0.234 ± 0.0096,0.198 ± 0.0079,0.158 ± 0.0025,0.492 ± 0.0092,0.441 ± 0.039,0.211 ± 0.023,0.239 ± 0.035,0.463 ± 0.036,0.402 ± 0.014,0.362 ± 0.013
Clc1ccc2c(c1)CCc1cccnc1C2=C1CCNCC1 [Desloratadine],0.2 ± 0.015,0.211 ± 0.0061,0.256 ± 0.0088,0.163 ± 0.0094,0.153 ± 0.0064,0.145 ± 0.0037,0.149 ± 0.023,0.251 ± 0.026,0.216 ± 0.033,0.215 ± 0.031,0.545 ± 0.014,0.398 ± 0.0076,0.288 ± 0.016
CCCCC(CC)CN1CN(CC(CC)CCCC)CC(C)(N)C1 (stereo unspecified) [Hexetidine],0.219 ± 0.015,0.259 ± 0.0085,0.309 ± 0.0098,0.228 ± 0.039,0.161 ± 0.014,0.187 ± 0.0073,0.309 ± 0.022,0.373 ± 0.059,0.218 ± 0.018,0.225 ± 0.033,0.0454 ± 0.00058,0.173 ± 0.21,0.0486 ± 0.0013
COc1ccc2c3c1O[C@H]1C[C@@H](O)C=C[C@@]31CCN(C)C2 [Galanthamine hydrobromide],0.249 ± 0.0042,0.291 ± 0.0095,0.245 ± 0.0045,0.218 ± 0.014,0.161 ± 0.0075,0.1382 ± 0.00072,0.229 ± 0.0098,0.376 ± 0.094,0.186 ± 0.012,0.195 ± 0.016,0.459 ± 0.04,0.409 ± 0.01,0.34 ± 0.022
CC1(C)[C@@H](OC(=O)CCC(=O)O)CC[C@]2(C)[C@H]3C(=O)C=C4[C@@H]5C[C@@](C)(C(=O)O)CC[C@]5(C)CC[C@@]4(C)[C@]3(C)CC[C@@H]12 [Carbenoxolone disodium salt],0.248 ± 0.007,0.275 ± 0.004,0.2609 ± 0.0019,0.319 ± 0.0044,0.213 ± 0.0028,0.201 ± 0.0016,0.325 ± 0.15,0.251 ± 0.006,0.196 ± 0.018,0.225 ± 0.012,0.426 ± 0.03,0.405 ± 0.019,0.37 ± 0.0045
O=C1CC[C@@H](C(=O)N2CSC[C@H]2C(=O)O)N1 [Pidotimod],0.231 ± 0.0032,0.29 ± 0.003,0.261 ± 0.005,0.184 ± 0.032,0.217 ± 0.033,0.135 ± 0.0014,0.271 ± 0.059,0.415 ± 0.024,0.191 ± 0.013,0.235 ± 0.037,0.536 ± 0.1,0.42 ± 0.011,0.335 ± 0.0057
